Among the data in PubChem BioAssay (Tox21) are Potency and fluorescence, % of triamterene values, retold here.

Values without a mark were called inactive. A call without a number means that no potency is given here. The source made the active and inactive calls. Calls come from the whole dose curve; as a rule, active = well fitted curve in the direction sought with a large enough effect in the repeat runs; inconclusive = weak or mixed curves; inactive = flat fitted curve, though single readings scatter.
Potency is the fitted concentration of half-maximal effect; tags give direction and shape of the fitted curve or compound fluorescence and quenching.

The assay can be described thus: qHTS assay to test for compound auto fluorescence at 460 nm (blue) in HEK293 cells (AID 720678). The conditions noted are these: blue autofluorescence 405/460 nm; series mostly up to 91.3 µM. An excerpt:
National Center for Advancing Translational Sciences [NCATS]
NIH Chemical Genomics Center [NCGC]
U.S. Environmental Protection Agency [EPA]
National Institutes of Environmental Health Sciences [NIEHS]
National Toxicology Program [NTP]
U.S. Food and Drug Administration [FDA]
Compound auto fluorescence often interferes with screening of the compound library against various biological targets and signaling pathways. Some of these compounds may have fluorophoric properties. Such properties may interfere with the assay outputs resulting in false positives and/or negatives. To decrease such complications and ensure the compound activities are relevant in terms of biological response, the Tox21 10K compound library was screened for auto fluorescence.
From the fluorophores used as reporter signals in our screening assays, the auto fluorescence equivalencies of compounds against three fluorophores have been evaluated: Triamterene, Fluorescein and Rose Bengal sodium for blue, green and red fluorescence, respectively. The fluorescence intensities were measured using Excitation/Emission wavelengths at 405/460nm, 485/535nm and 540/590nm for blue, green and red labels, respectively. This assay includes the blue fluorescence data.
Tox21 Assay Protocol Summary:
2,000 HEK293 cells in 5 uL of culture medium containing 10% dialyzed FBS per well were dispensed into black wall/clear bottom 1536-well plates using a Multidrop Combi Dispenser (Thermo Scientific). The assay plates were incubated for 4-5 hr at 37C to allow cell attachment to the well bottom, followed by the transfer of 23 nL compound or DMSO vehicle by a pintool work station (Kalypsys, San Diego, CA). After the assay plates were incubated overnight at 37C and 5% CO2, fluorescence intensities in the assay plates were measured by an Envision (PerkinElmer, Shelton, CT) plate reader using three labels for measuring blue, green and red fluorescence at […] 460, 535 and 590nm respectively.
Background: Quantitative high-throughput screening tests each substance at several concentrations.
As for `CC1=C2C[C@H]3[C@@H](CC=C4C[C@@H](O)CC[C@@]43C)[C@@H]2CC[C@]12O[C@@H]1C[C@H](C)CN[C@H]1[C@H]2C`, the Potency entry is “inactive”. `ClC(Cl)C(Cl)(Cl)Cl`: the Potency result is “inactive”. Take `COP(=S)(NC(C)C)Oc1ccc(C)cc1[N+](=O)[O-]` (stereo not given): the Potency entry is “inactive”. Regarding `Oc1cc(Cl)c(Cl)c(Cl)c1Cl`, the Potency entry was “inactive”. `Clc1c(Cl)c(Cl)c(Cl)c(Cl)c1Cl`: the fluorescence, % of triamterene is -0.0308% [at 3.72 µM]. In the case of `CCN(CC)C(=S)S`, the Potency result is “inactive”. Still for that read-out and setting: the same measure for `CCCC[N+]1(C)CCCC1` (tested in a mixture with another compound): “inactive”; for `Oc1cc(Cl)cc(Cl)c1`: “inactive”; for `O=NN(CCO)CCO`: “inactive”. Consider `CCOC(=O)Cc1ccccc1`, for which the Potency entry was “inactive”. Turning to `CN1CCc2cc(Cl)c(O)cc2[C@H]2c3ccccc3CC[C@@H]21`, the Potency result was “inactive”. For `O=C1C[C@@H]2OCC=C3CN4CC[C@]56c7ccccc7N1[C@H]5[C@H]2[C@H]3C[C@H]46`, the Potency result is “inactive”.

Regarding `COc1cnc(OC)n2nc(NS(=O)(=O)c3c(OCC(F)F)cccc3C(F)(F)F)nc12`, the Potency result was “inactive”. Regarding `NC(=O)C(Cl)Cl`, the Potency entry was “inactive”. For the compound `c1cc[n+]2c(c1)-c1cccc[n+]1CC2`, the Potency result is “inactive”.

For the compound `O=c1c2ccccc2c(=O)c2c1cc(Cl)c1[nH]c3c([nH]c12)c(Cl)cc1c(=O)c2ccccc2c(=O)c13`, the Potency entry is “inactive”. As to `Nc1nc(N)nc(Cl)n1`, the Potency result is “inactive”. As to `N#Cc1c2ccccc2cc2ccccc12`, the Potency was 1.26 µM [fluorescent] (active). For `C=CC(=O)[O][Sn]([CH2]CCC)([CH2]CCC)[CH2]CCC`, the Potency result was “inactive”.

With `O=[N+]([O-])[O-].[Tl+]`, the Potency entry was “inactive”.

Turning to `CCCCc1ccccc1`, the Potency result was “inactive”. On to `CCCCN(CCCC)C(=S)S`, for which the Potency entry is “inactive”. Take `ClSC(Cl)(Cl)Cl`: the Potency entry is “inactive”. The same measure, in the same setting: the same measure for `CCN1CCC2(CC1)COc1cc3c(cc12)N(C(=O)c1ccc(-c2ccc(-c4nnc(C)o4)cc2C)cc1)CC3`: “inactive”. Regarding `CCC(C)c1cccc(C(C)CC)c1O` (stereo not given), the Potency entry was “inactive”. `CNC(=O)Oc1cc(C)cc(C(C)C)c1`: the Potency result is “inactive”. With `Oc1ccc2[nH]cc(CCCCN3CC=C(c4ccccc4)CC3)c2c1`, the Potency result was “inactive”. As for `Cc1nn(-c2cc(NS(C)(=O)=O)c(Cl)cc2Cl)c(=O)n1C(F)F`, the Potency result is “inactive”. For `O=S(=O)(NS(=O)(=O)C(F)(F)F)C(F)(F)F`, the Potency result was “inactive”. On to `COc1ccc2[nH]cc(CCN(C(C)C)C(C)C)c2c1`, for which the Potency result is “inactive”. For the compound `CCOC(=O)CCN(SN(C)C(=O)Oc1cccc2c1OC(C)(C)C2)C(C)C`, the Potency entry is “inactive”.

For the compound `O=C(NC(=O)c1c(F)cccc1F)Nc1ccc(Oc2ccc(C(F)(F)F)cc2Cl)cc1F`, the Potency entry was “inactive”. In the case of `CCC[CH2][Sn]([CH2]CCC)([O]C(C)=O)[O]C(C)=O`, the Potency entry is “inactive”.

Take `CCC1COC(Cn2cncn2)(c2ccc(Cl)cc2Cl)O1` (stereo not given): the Potency entry is “inactive”. For `CN(C)c1ccc(N)cc1`, the Potency entry was “inactive”. For `COC(=O)N(OC)c1ccccc1COc1ccn(-c2ccc(Cl)cc2)n1`, the Potency entry is “inactive”.

Regarding `C=CCBr`, the Potency entry was “inactive”.

Turning to `FC(F)C(F)(F)OCC(Cn1cncn1)c1ccc(Cl)cc1Cl` (stereo not given), the Potency result was “inactive”. The same measure, in the same setting: the same measure for `CCC1(CC)C(=O)N=C(O)NC1=O`: “inactive”; for `[F][Sn]([c]1ccccc1)([c]1ccccc1)[c]1ccccc1`: “inactive”.
